Assay outcomes: PubChem, Johns Hopkins Ion Channel Center
KCNQ2 enhance – potentiators of rat KCNQ2 potassium channel. AID 2239, 2010. 310,000 compounds, 0.54% hits. CHO-K1 KCNQ2, FluxOR thallium flux fluorescence; active compounds read high. B-score at 10 µM;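 active = fluorescence ratio B-score at least 3 SD of library B-scores, with initial fluorescence B-score within 3 of them, cut at about 5.3 in these data; same plate scores as AID 2156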;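 note: B-score of peak minus minimum over baseline fluorescence ratio after K+ and Tl+ stimulus; positive B-score means potentiation of KCNQ2 with more thallium influx and brighter signal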
Target sequence (O88943 whole entry, looked up): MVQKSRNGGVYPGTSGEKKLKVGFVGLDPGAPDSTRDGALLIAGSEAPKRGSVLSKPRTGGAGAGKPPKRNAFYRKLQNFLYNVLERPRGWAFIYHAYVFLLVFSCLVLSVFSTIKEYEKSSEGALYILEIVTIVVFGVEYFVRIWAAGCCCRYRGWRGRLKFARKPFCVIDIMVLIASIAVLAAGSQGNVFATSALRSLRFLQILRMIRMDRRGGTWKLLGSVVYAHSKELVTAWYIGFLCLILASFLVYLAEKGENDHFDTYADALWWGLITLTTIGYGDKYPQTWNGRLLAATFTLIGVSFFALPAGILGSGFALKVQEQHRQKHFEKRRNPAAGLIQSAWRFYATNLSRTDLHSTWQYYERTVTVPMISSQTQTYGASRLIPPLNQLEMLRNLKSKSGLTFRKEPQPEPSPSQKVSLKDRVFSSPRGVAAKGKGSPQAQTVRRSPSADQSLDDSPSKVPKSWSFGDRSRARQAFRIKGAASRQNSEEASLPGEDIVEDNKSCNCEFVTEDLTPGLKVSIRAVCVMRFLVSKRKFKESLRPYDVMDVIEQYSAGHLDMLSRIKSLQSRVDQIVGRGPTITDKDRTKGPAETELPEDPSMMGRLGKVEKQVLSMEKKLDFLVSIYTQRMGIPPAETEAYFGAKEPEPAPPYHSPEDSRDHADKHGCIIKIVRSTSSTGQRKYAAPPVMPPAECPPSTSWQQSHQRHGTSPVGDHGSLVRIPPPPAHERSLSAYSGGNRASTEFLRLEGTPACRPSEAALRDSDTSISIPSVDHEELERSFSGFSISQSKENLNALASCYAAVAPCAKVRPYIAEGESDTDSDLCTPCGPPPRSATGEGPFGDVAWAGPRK
KCNQ2 inh – rat KCNQ2 potassium channel inhibitors, primary screen, cell-based, CHO-K1, FluxOR thallium flux, B-score. Potassium voltage-gated channel subfamily KQT member 2 (Rattus norvegicus), O88943. 20 min; active compounds read low. B-score at 10 µM. 310,000 compounds, 1.1% hits;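 active = fluorescence ratio B-score at most minus 3 library SDs, with starting brightness B-score within 2 library SDs, cut at about -5.5 in these data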
Kir21 confirm – mouse Kir2.1 channel blockers, retest, confirmation, cell-based, FluxOR thallium flux, duplicate; 2,300 compounds, 41% hits; AID 2032, 2009; Kir2.1-expressing cells, FluxOR thallium flux fluorescence; active compounds read low; shares compounds with KCNQ2 enhance; Tl flux remaining, % of negative control (active compounds read low), % at 10 µM;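 active = Primary-screen hit whose thallium flux fell at least 3 control SD below untreated wells in both duplicates, with normal baseline fluorescence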
HEK293 Tl flux – alters thallium flux in parental HEK293 cells, Kir2.1 counter-screen | FluxOR thallium flux fluorescence; 0% = unstimulated blank wells | 2,300 compounds, 19% hits | FluxOR signal as % of negative control (100 = no effect), % at 10 µM | shares compounds with KCNQ2 enhance;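 active = dye signal at least 3 control SD above or below untreated wells in both duplicates, raw fluorescence within 3, either direction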;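 note: percent is based on the flux ratio of peak minus minimum fluorescence over baseline F0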
CHO-K1 Tl ctr – nonspecific thallium flux increase in parental CHO-K1, confirmation, counter-screen for KCNQ2 potentiator project, cell-based, FluxOR thallium flux, duplicate; AID 2282, 2010; parental CHO-K1 cells, FluxOR thallium flux fluorescence; zero = vehicle mean+3SD, 100% = vehicle-minus-blank window; shares compounds with KCNQ2 enhance; activity increase over 3SD of controls, % at 10 µM; 1,200 compounds, 43% hits;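 active = signal rise of at least 3 SD above the untreated control mean, in both duplicate wells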;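 note: counter screen of KCNQ2 potentiator hits so any rise reflects channel-independent effects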
KCNQ1 sel pot – human KCNQ1 channel potentiation off-target, confirmation, selectivity assay for KCNQ2 potentiator project, cell-based, CHO, FluxOR thallium flux; activation over 3SD threshold, % at 10 µM; AID 2283, 2010; 1,200 compounds, 28% hits; shares compounds with KCNQ2 enhance; CHO KCNQ1 stable, FluxOR thallium flux fluorescence; beyond 3SD, as % of vehicle-control signal;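 active = fluorescence ratio rise of at least 3 SD of vehicle wells above their mean, in both replicate wells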
KCNQ2 pot confirm – rat KCNQ2 channel potentiators, confirmation, cell-based, CHO, FluxOR thallium flux, duplicate. shares compounds with KCNQ2 enhance. CHO-KCNQ2 cells, FluxOR thallium flux fluorescence. potentiation, less the hit threshold, % at 10 µM. 1,200 compounds, 68% hits;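 active = fluorescence ratio rising 3 SD or more over the vehicle control mean in both replicates, plus primary screen hit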;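 note: peak minus minimum thallium fluorescence divided by baseline after K/Tl stimulus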
Kir2-1 sel – mouse Kir2.1 channel activation off-target, confirmation, selectivity assay for KCNQ2 potentiator project, cell-based, HEK293, FluxOR thallium flux; shares compounds with KCNQ2 enhance; HEK293 Kir2.1, FluxOR thallium flux fluorescence; activity over 3SD threshold, % at 10 µM; 1,200 compounds, 2% hits;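 active = fluorescence ratio rise of at least 3 SD above the vehicle-control mean, seen in both replicates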
KCNQ2 W236L pot – potentiators of retigabine-insensitive KCNQ2 W236L, mechanism study for KCNQ2 potentiator project, cell-based, rat KCNQ2 W236L, CHO, automated patch clamp. 940 compounds, 10% hits. automated patch clamp current. shares compounds with KCNQ2 enhance. current increase over 3SD of negative controls (%), active compounds read high, % at 25 µM;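 active = current increase at least 3 SD of the untreated controls above them in both duplicate recordings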
Numbers stand for hits; 0 = inactive; - = no result shown. The list is not random: actives were taken first. Their share in the collection is about 1.6%.

SMILES	KCNQ2 enhance	KCNQ2 inh	Kir21 confirm	HEK293 Tl flux	others
COC(=O)CN1C(=O)[C@H]2[C@@H](/C=C/c3ccccc3)N3C(=O)CN(CCO)C(=O)[C@@]3(Cc3ccccc3)[C@H]2C1=O	0	0	-	-
COc1cc(C(=O)NCc2nnc(SCC(=O)NCc3ccco3)o2)cc(OC)c1OC	0	0	-	-
O=C(Nc1ccc(Cl)cc1Cl)c1n[nH]c(Cn2cncn2)n1	7.11	0	0	0	CHO-K1 Tl ctr=0;KCNQ1 sel pot=50.4;KCNQ2 pot confirm=0;Kir2-1 sel=0;KCNQ2 W236L pot=0
Cc1ccc(O)c(NC(=S)NC(=O)Cc2ccc(Cl)cc2)c1	7	0	0	0	CHO-K1 Tl ctr=0.0;KCNQ1 sel pot=0;KCNQ2 pot confirm=0;Kir2-1 sel=0
CSCCC(NS(=O)(=O)c1ccc(C)cc1)C(=O)NNC(=O)c1csc(N2CCOCC2)n1 (configuration not stated)	0	0	-	-
CCOc1ccccc1Oc1c(C)oc2cc(OC(=O)c3ccco3)ccc2c1=O	-	0	-	-
CC(Sc1ccc(Cl)cc1)C(=O)NCc1ccc2c(c1)OCO2 (configuration not stated)	7.66	0	0	0	CHO-K1 Tl ctr=81.4;KCNQ1 sel pot=13.9;KCNQ2 pot confirm=3.7;Kir2-1 sel=0;KCNQ2 W236L pot=0
CCN(CC)c1ccc(N2C(=NC(=O)C3CC3)SC3CS(=O)(=O)CC32)cc1 (configuration not stated)	0	0	-	-
N#CC1(C#N)CC(C=O)=C(N)C1(C#N)CC(=O)C12CC3CC(CC(C3)C1)C2 (configuration not stated)	-	0	-	-
C=CCn1c(SCc2c(C)noc2C)nc2ccccc2c1=O	-	0	-	-
O=C(COn1nnc2ccccc21)N1CCN(Cc2ccccc2)CC1	-	0	-	-
O=C(O)c1cc(-c2cccs2)nn1-c1ccccc1	-	0	-	-
COc1ccccc1N(CC(=O)Nc1ccccc1C(=O)N1CCOCC1)S(C)(=O)=O	-	0	-	-
COc1ccc(S(=O)(=O)N2CCCCCC2)cc1C(=O)N(C)Cc1cccs1	0	0	-	-
Cn1cnc([N+](=O)[O-])c1S(=O)(=O)c1ccc(Cl)cc1	-	0	70%	68%
COc1cc(C(=S)N2CCCCC2)ccc1OCC(=O)Nc1ccc(F)cc1	6	0	0	0	CHO-K1 Tl ctr=142;KCNQ1 sel pot=27;KCNQ2 pot confirm=17;Kir2-1 sel=0;KCNQ2 W236L pot=0
COc1ccc(OC)c(NC(=O)NNC(=O)COc2ccc(-c3ccccc3)cc2)c1	-	0	-	-
COC(=O)C1Cc2c([nH]c3ccccc23)C2(CCN(Cc3ccccc3)CC2)N1 (configuration not stated)	-	0	67.5%	0
COc1ccc(-c2c(NC(=O)CC(C)C)n(C)c3ccccc3c2=O)cc1OC	-	0	-	-
Cc1[nH]n(-c2ccccc2)c(=O)c1/C=N/NC(=O)c1ccc(O)cc1O	-	0	-	-
CCOC(=O)Cc1csc(NC(=S)NC(=O)CC(C)C)n1	-	0	-	-
CC(=O)c1ccc(N2CCN(S(=O)(=O)c3ccc4c5c3CC(=O)N5CC(C)S4)CC2)cc1 (configuration not stated)	-	0	-	-
COc1ccc(C(=O)Nc2c(-c3ccccc3)nc3ccccn23)c(OC)c1	-	0	-	-
Cc1ccc(C)c(S(=O)(=O)NCC(c2ccco2)N2CCc3ccccc3C2)c1 (configuration not stated)	-	0	-	-
COc1ccc(C(C(=O)NC(C)(C)C)N(C(=O)CCC(=O)Nc2cc(C)on2)c2ccccc2F)cc1 (configuration not stated)	0	0	-	-
SMILES	KCNQ2 enhance	KCNQ2 inh	Kir21 confirm	HEK293 Tl flux	others
CN(C)c1ccc(C(=O)c2ccc(O)cc2O)cc1	0	0	0	0
NS(=O)(=O)c1cccc(NC(=O)CNC(=O)CC23CC4CC(CC(C4)C2)C3)c1	0	0	-	-
O=C(c1ncc[nH]1)c1cccs1	0	0	-	-
COC(=O)c1sc(NC(=S)NC(=O)c2cccc(Br)c2)nc1C	0	0	-	-
O=C(O)c1cnn(-c2nc(-c3ccc(Cl)c(Cl)c3)cs2)c1C(F)(F)F	0	0	0	0
CN1C(=O)N(C)C(c2cccc([N+](=O)[O-])c2)C2=C1CCCC2=O (configuration not stated)	-	0	-	-
O=C(NCC(c1ccc(F)cc1)N1CCOCC1)c1ccc(C(=O)c2ccccc2)cc1 (configuration not stated)	0	0	-	-
N#CCn1c(CN2CCCC2)nc2ccccc2c1=O	0	0	-	-
O=[N+]([O-])c1cccnc1N1CCN(c2ccc(F)cc2)CC1	-	0	-	-
Cc1cnc(=O)[nH]c1SCc1ccc([N+](=O)[O-])cc1	0	0	-	-
O=C(/C=C/c1cccc(F)c1)N(c1ccccn1)C1CCCCC1	-	0	-	-
CC(=O)c1cccc(NC(=O)NCc2ccc3c(c2)OCO3)c1	0	0	-	-
CCOC(=O)CSc1nc2c(c(-c3ccc(C)o3)c1C#N)CCCC2	7.2	0	0	0	CHO-K1 Tl ctr=113;KCNQ1 sel pot=0;KCNQ2 pot confirm=6.3;Kir2-1 sel=0;KCNQ2 W236L pot=0
Cc1onc(NC(=O)c2ccc(Cl)cc2Cl)c1Br	0	0	-	-
COc1ccc(S(=O)(=O)N2CCCCCC2)cc1NC(=O)c1c2c(nc3ccccc13)CCN(Cc1ccccc1)C2	-	0	-	-
CCSC(=S)c1c(C)[nH]n(-c2ccccc2)c1=O	7	0	0	222%	CHO-K1 Tl ctr=0;KCNQ1 sel pot=0;KCNQ2 pot confirm=0;Kir2-1 sel=0;KCNQ2 W236L pot=0
CCc1c(C)nc(SCC(=O)N2C(C)CCCC2C)[nH]c1=O (configuration not stated)	0	0	-	-
COc1cccc(-c2cc(C(=O)Nc3cccnc3)c3ccccc3n2)c1	-	0	-	-
CN(C)CCCOC(=O)c1sc2ccccc2c1Cl	-	0	29%	0
Cc1ccc(S(=O)(=O)Nc2cc3c4c(c2)CCN4C(=O)CC3)cc1	0	0	-	-
Cc1cccc(NC(=O)C2CC2c2ccccc2)c1C (configuration not stated)	18.2	0	0	0	CHO-K1 Tl ctr=0;KCNQ1 sel pot=0;KCNQ2 pot confirm=46.6;Kir2-1 sel=0;KCNQ2 W236L pot=0
CCCCC(Nc1ncnc2ccccc12)C(=O)O (configuration not stated)	7.7	0	0	0	CHO-K1 Tl ctr=0;KCNQ1 sel pot=0;KCNQ2 pot confirm=0;Kir2-1 sel=0
COc1cc2c(cc1OC)C(C)N(C(=O)c1cccs1)CC2 (configuration not stated)	-	0	-	-
CCOP(=O)(OCC)c1nc(-c2cccc([N+](=O)[O-])c2)oc1N1CCCCC1	-	0	-	-
